# From the supplement of paper PMC12645437, “Orthogonal IMiD-Degron Pairs Induce Selective Protein Degradation in Cells” (ACS Chemical Biology, 2025)
# Over roughly 8,300 sequences, “log2 fold change of degron read counts, EGFP-low vs EGFP+ sorted cells (limma voom), compound-induced degradation” has its median near -1.1; the highest 2% begin near 3.2. Many of the other results were omitted from the sample, so the highest values are more common in it than they were.
# T1: CRBN, Q96SW2
# T1 chain: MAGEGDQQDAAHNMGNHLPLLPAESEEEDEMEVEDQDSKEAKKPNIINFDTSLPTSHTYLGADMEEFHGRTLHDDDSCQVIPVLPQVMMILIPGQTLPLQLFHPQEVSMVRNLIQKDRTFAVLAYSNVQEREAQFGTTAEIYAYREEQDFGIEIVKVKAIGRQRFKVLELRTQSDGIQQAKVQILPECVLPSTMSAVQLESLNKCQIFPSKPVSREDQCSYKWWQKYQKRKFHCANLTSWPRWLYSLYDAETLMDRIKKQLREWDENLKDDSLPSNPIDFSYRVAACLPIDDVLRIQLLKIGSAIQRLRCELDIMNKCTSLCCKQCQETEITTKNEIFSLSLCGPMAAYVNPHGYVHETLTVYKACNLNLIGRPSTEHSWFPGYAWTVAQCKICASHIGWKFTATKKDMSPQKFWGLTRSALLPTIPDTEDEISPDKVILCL
# Target: T1, CRBN, Q96SW2
# Test: log2 fold change of degron read counts, EGFP-low vs EGFP+ sorted cells (limma voom), compound-induced degradation; higher = more compound-induced degradation of the degron-EGFP fusion; degrons are variants of IKZF1/3 zinc finger 2; compound dose not given here
# Settings: Jurkat, 18 h
# [1] = compound: compound 19 (5-tert-butyl-thalidomide)
# [2] = compound: compound 22 (5-morpholino-thalidomide)
# [3] = compound: compound 33 (diphenyl IMiD analogue)
# 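Also: pooled lentiviral library of zinc finger degron-EGFP fusions in mCherry-positive Jurkat cells, FACS-sorted after compound exposure, with degron abundance counted by next-generation sequencing.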
Sequence,log2 fold change of degron read counts [1],log2 fold change of degron read counts [2],log2 fold change of degron read counts [3],log2 fold change of degron read counts (compound: thalidomide)
"FCCDICGAFFTQKGNLLRHIKL [46F_47C_49D_50I_52G_53A_54F_55F_67L_, Q9UKT9]",-0.849,-1.43,-0.311,-2.26
"FSCPQCGAHFTQKGNLLRHIKL [46F_47S_49P_50Q_52G_53A_54H_55F_67L_, Q9UKT9]",-1.06,-2.04,-0.649,-1.51
"FSCSVCGHMFTQKGNLLRHIKL [46F_47S_49S_50V_52G_53H_54M_55F_67L_, Q9UKT9]",-2.17,-2.85,-2.33,-2.67
"FHCNICGAGFTQKGNLLRHIKL [46F_47H_49N_50I_52G_53A_54G_55F_67L_, Q9UKT9]",1.76,0.175,1.2,-0.885
"FSCPICGRFFTQKGNLLRHIKL [46F_47S_49P_50I_52G_53R_54F_55F_67L_, Q9UKT9]",-0.54,-1.4,-0.477,-1.17
"FKCEICGRDFTQKGNLLRHIKL [46F_47K_49E_50I_52G_53R_54D_55F_67L_, Q9UKT9]",-3.16,-3.46,-3.24,-2.51
"FYCPICGRFFTQKGNLLRHIKL [46F_47Y_49P_50I_52G_53R_54F_55F_67L_, Q9UKT9]",-0.827,-0.851,-1,-2.07
"LLCEICGFACTQKGNLLRHIKL [46L_47L_49E_50I_52G_53F_54A_55C_67L_, Q9UKT9]",0.644,-0.727,0.56,1.35
"FLCDQCGAYFTQKGNLLRHIKL [46F_47L_49D_50Q_52G_53A_54Y_55F_67L_, Q9UKT9]",-3.04,-2.52,-2.25,-2.41
"LYCEICGFQCTQKGNLLRHIKL [46L_47Y_49E_50I_52G_53F_54Q_55C_67L_, Q9UKT9]",3.53,3.71,2.78,1.8
"LSCEICGFQCTQKGNLLRHIKL [46L_47S_49E_50I_52G_53F_54Q_55C_67L_, Q9UKT9]",2.4,1.95,0.752,1.19
"LDCEICGFQCTQKGNLLRHIKL [46L_47D_49E_50I_52G_53F_54Q_55C_67L_, Q9UKT9]",-0.786,-1.68,-1.53,-0.616
"LQCEICGFQCTQKGNLLRHIKL [46L_47Q_49E_50I_52G_53F_54Q_55C_67L_, Q9UKT9]",0.99,0.223,1.43,3.3
"LFCEICGFQCTQKGNLLRHIKL [46L_47F_49E_50I_52G_53F_54Q_55C_67L_, Q9UKT9]",3.43,3.41,1.96,2.09
"LMCEICGFQCTQKGNLLRHIKL [46L_47M_49E_50I_52G_53F_54Q_55C_67L_, Q9UKT9]",0.286,0.912,2.55,2.04
"LECEICGFQCTQKGNLLRHIKL [46L_47E_49E_50I_52G_53F_54Q_55C_67L_, Q9UKT9]",-0.896,-1.36,0.772,2.01
"LCCEICGFQCTQKGNLLRHIKL [46L_47C_49E_50I_52G_53F_54Q_55C_67L_, Q9UKT9]",1.95,1.72,1.6,1.91
"LWCEICGFQCTQKGNLLRHIKL [46L_47W_49E_50I_52G_53F_54Q_55C_67L_, Q9UKT9]",3.2,3.49,2.53,1.13
"LICEICGFQCTQKGNLLRHIKL [46L_47I_49E_50I_52G_53F_54Q_55C_67L_, Q9UKT9]",0.761,2.3,2.38,3
"LLCEICGFQCTQKGNLLRHIKL [46L_47L_49E_50I_52G_53F_54Q_55C_67L_, Q9UKT9]",0.49,-0.719,0.751,1.99
"LACEICGFQCTQKGNLLRHIKL [46L_47A_49E_50I_52G_53F_54Q_55C_67L_, Q9UKT9]",3.16,2.06,0.631,0.66
"FMCEQCGAPFTQKGNLLRHIKL [46F_47M_49E_50Q_52G_53A_54P_55F_67L_, Q9UKT9]",-0.389,-0.627,1.41,-0.399
"FTCEICGHIFTQKGNLLRHIKL [46F_47T_49E_50I_52G_53H_54I_55F_67L_, Q9UKT9]",-2.87,-3.7,-2.68,-2.59
"FGCDICGANFTQKGNLLRHIKL [46F_47G_49D_50I_52G_53A_54N_55F_67L_, Q9UKT9]",-0.278,-0.474,0.0264,-0.564
"FYCNQCGRHFTQKGNLLRHIKL [46F_47Y_49N_50Q_52G_53R_54H_55F_67L_, Q9UKT9]",-2.11,-2.71,-2.01,-2.05
"FRCNQCGHLFTQKGNLLRHIKL [46F_47R_49N_50Q_52G_53H_54L_55F_67L_, Q9UKT9]",-2.18,-2.82,-2.46,-2.45
"LFCNQCGFACTQKGNLLRHIKL [46L_47F_49N_50Q_52G_53F_54A_55C_67L_, Q9UKT9]",-0.744,-1.36,-1.06,-1.14
"LACNQCGFECTQKGNLLRHIKL [46L_47A_49N_50Q_52G_53F_54E_55C_67L_, Q9UKT9]",-2.6,-2.34,-2.97,-2.24
